Tb PYK inh: T. brucei pyruvate kinase inhibition | TbPYK enzyme, Kinase-Glo Plus ATP luminescence, 45 min | Potency, µM (doses to about 76.8 µM), usual class: inhibitors | 0.12% of 410,000 active; further: nearly all actives have a fitted effect of over 50% in size
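TbPYK + substrate in 50 mM TEA pH 7.2, 100 mM KCl, 10 mM MgCl2, 0.05% BSA, 0.01% Tween-20; cpd pinned; ADP 130 uM final; 45 min RT; Kinase-Glo Plus 10 min; luminescence endpoint.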
HCMV antiviral: human cytomegalovirus inhibition; 4.5% of 410,000 active; HFF cells, HCMV-luciferase reporter, 72 h; stronger effect = lower value; activity change, negative = inhibition, % at 57.5 µM; in the data active means activity change below about -60%; inconclusive means no clear call, values can overlap the other calls; inactive means above about -39%
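Human foreskin fibroblasts infected with luciferase-reporter HCMV at MOI 1 PFU/cell, compounds at two doses. Luciferase measured 72 h post infection; normalized to buffer-only basal and Salinomycin (10uM) controls.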
Sm TGR block: blocks Schistosoma mansoni thioredoxin glutathione reductase. purified TGR, DTNB reduction, TNB absorbance 405 nm. 3% of 360,000 active. AID 485364. Potency, µM (top dose mostly 114 µM), actives largely listed as inhibitors; further: nearly all actives have a fitted effect of over 60% in size
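Kinetic colorimetric format: TGR-catalysed, NADPH-driven DTNB reduction monitored via TNB absorbance. Enzyme dispensed at 20 nM; compound exposure 15 min at room temperature before reaction start.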
FMDV antiviral: foot and mouth disease virus antiviral activity. FMDV antiviral cell-based qHTS. 1.2% of 410,000 active. Potency, µM (highest dose often 57.9 µM), actives largely listed as inhibitors; calls by dose curve; tested in HEK293T cells; further: read-out not given here; nearly all actives have a fitted effect of over 45% in size
RE007 growth inh: less growth of the S. pombe RE007 Vpr strain; S. pombe RE007 Vpr strain, BacTiter-Glo ATP luminescence, 24 h; Potency, µM (highest dose often 92.2 µM), hits mostly inhibitors; 0.21% of 360,000 active; active means well fitted falling curve with a large enough effect; inconclusive means small, poorly fitted or top-dose-only effect; inactive means no such curve, though single readings can be large or run the other way; further: nearly all actives have a fitted effect of over 50% in size
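Fission yeast strain RE007, carrying one chromosomally integrated HIV-1 vpr copy, was seeded at OD 0.01 in PMG+AL medium with 23 nL pinned compound. After 24 h at 30 °C and 99% humidity, viability was read by BacTiter-Glo luminescence.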
Giardia FBPA inh: inhibitors of Giardia lamblia fructose-1,6-bisphosphate aldolase. A8B2U2. 0.71% of 290,000 active. AID 2451. Potency, µM (series often up to 59.6 µM), hits mostly inhibitors. purified Giardia FBPA; further: nearly all actives have a fitted effect of over 55% in size
Target sequence (A8B2U2 whole entry, looked up): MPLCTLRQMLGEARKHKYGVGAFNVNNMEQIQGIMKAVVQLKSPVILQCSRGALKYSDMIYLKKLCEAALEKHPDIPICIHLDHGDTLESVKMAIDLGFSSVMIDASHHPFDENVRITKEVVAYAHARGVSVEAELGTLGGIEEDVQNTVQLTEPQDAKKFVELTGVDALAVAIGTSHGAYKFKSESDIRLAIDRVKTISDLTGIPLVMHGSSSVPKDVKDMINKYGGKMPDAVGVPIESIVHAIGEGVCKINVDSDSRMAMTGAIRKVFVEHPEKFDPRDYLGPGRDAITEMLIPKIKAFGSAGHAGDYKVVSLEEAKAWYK
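Giardia FBPA (40 nM reagent) was preincubated 10 min at RT with compound (up to 57.5 uM final), then substrate plus GAPDH/TPI/NAD/arsenate coupling system with diaphorase/resazurin was added; resorufin fluorescence (525/598 nm) was read after 20 min.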
Of the large screens only hits and unclear results are named; the others gave an inactive call. Sampled rows, rich in hits. Any-hit rate of the full collection: about 7.7%. Unless noted, the call rests on the fitted dose curve; in most records, active means well fitted curve in the direction sought with a large enough effect; inconclusive means small, poorly fitted or top-dose-only effect, or another doubt; inactive means no such curve, though single readings can be large; an effect the other way counts as inactive or inconclusive.

O=C(NCc1ccccc1)c1c[nH]c2ccc(F)cc2c1=O	HCMV antiviral inconclusive
CCOc1ccc(C(=O)CCC(=O)N2CCN(c3ccccc3O)CC2)cc1	FMDV antiviral 35µM (no result: Sm TGR block, Giardia FBPA inh)
COc1ccc(NS(=O)(=O)c2cc(NC(=O)[C@@H](NC(=O)c3ccccc3)C(C)C)ccc2C)cc1	HCMV antiviral -87
Cc1oc(-c2cccs2)nc1CS(=O)CC(=O)NCc1ccc2c(c1)OCO2 (stereo unspecified)	Sm TGR block 39.8µM
COC(=O)C(CCCCNC(=O)OCc1ccccc1)NC(=O)CN (stereo unspecified)	Sm TGR block 79µM
Cc1ccc(-c2nnc(N3CCN(c4ccccn4)CC3)c3ccccc23)cc1	FMDV antiviral 22µM
c1ccc(-c2nnc(N3CCN(c4ccccn4)CC3)c3ccccc23)cc1	HCMV antiviral inconclusive
CCOc1ccc(CCNC(=O)CS(=O)(=O)Cc2nc(-c3ccccc3F)oc2C)cc1	HCMV antiviral -66, Sm TGR block inconclusive (no result: Giardia FBPA inh)
Cc1cc(NC(=O)c2cc(-c3ccc(F)cc3)on2)nn1Cc1ccc(Cl)cc1	FMDV antiviral inconclusive (no result: RE007 growth inh, Giardia FBPA inh)
COc1cccc(N2CCN(C(=O)CCCn3c(=O)[nH]c4ccc(Br)cc4c3=O)CC2)c1	FMDV antiviral inconclusive (no result: RE007 growth inh, Giardia FBPA inh)
CCOc1cc2c(cc1O)C(=NOC)CC1C2CCC2(C)C(O)CCC12 (stereo unspecified)	HCMV antiviral -73 (no result: Sm TGR block, Giardia FBPA inh)
Cc1ccc(NC(=O)CCS(=O)(=O)c2ccc3c(c2)oc(=O)n3C)c(Br)c1	Sm TGR block 32µM (no result: RE007 growth inh, Giardia FBPA inh)
Cc1c(Cl)cccc1NC(=O)c1cc2sccc2n1Cc1ccc(F)cc1	none (no result: RE007 growth inh, Giardia FBPA inh)
Cc1cccc(NC(=O)CCS(=O)(=O)c2ccc3c(c2)oc(=O)n3C)c1	Sm TGR block inconclusive (no result: Giardia FBPA inh)
C=CC(=O)NN(C)c1ncc(C(F)(F)F)cc1Cl	HCMV antiviral inconclusive (no result: Sm TGR block)
O=C(CSc1nc(-c2ccco2)cc(C(F)(F)F)n1)N1CCN(c2ccc(Cl)cc2)CC1	FMDV antiviral inconclusive

Screening data from PubChem BioAssay.
